{"source": "PubChem BioAssay (NCATS)", "note": "Inconclusive results are not listed. A call without a number means that no potency is given here. The source made the active and inactive calls. Calls follow the shape of the dose curve; as a rule, active = well fitted inhibition curve with a large enough effect; inconclusive = small, poorly fitted or top-dose-only effect; inactive = flat fitted curve, though single readings scatter."}
{"tested_on": "FAB9", "experiment": "qHTS profiling for inhibitors of Plasmodium falciparum proliferation (AID 504749); also: nearly all actives have a fitted effect of over 60% in size; also: potency is read from the fitted curve at half-maximal effect", "settings": "P. falciparum in erythrocytes, SYBR Green DNA, 72 h; series mostly up to 28.7 µM", "summary_of_the_method": "(§1)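 Fluorescence of SYBR Green-bound parasite DNA, read at 485/535 nm, served as the growth measure. Infected erythrocytes were cultured with compound 72 h; artemisinin (0.29 uM) and DMSO wells defined the normalization range.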"}
{"molecule": "COc1cccc2c1C(=O)c1c(O)c3c(c(O)c1C2=O)C[C@@](O)(C(=O)CO)C[C@@H]3O[C@H]1C[C@H](N)[C@H](OC2CCCCO2)[C@H](C)O1", "note": "(stereo not given in full)", "Potency": "12.6 µM (active)"}
{"molecule": "CCC(C(=O)O)C1CCC(C)C(C(C)C(O)C(C)C(=O)C(CC)C2OC3(C=CC(O)[C@@]4(CC[C@](C)(C5CC[C@@](O)(CC)C(C)O5)O4)O3)C(C)CC2C)O1", "note": "(stereo not given in full)", "Potency": "2.24 µM (active)"}
{"molecule": "Nc1nc2c(c(=O)[nH]1)N(C=O)[C@H](CNc1ccc(C(=O)N[C@@H](CCC(=O)O)C(=O)O)cc1)CN2", "Potency": "inactive"}
{"molecule": "COc1ccc([C@@H]2CNC(=O)C2)cc1OC1CCCC1", "Potency": "inactive"}
{"molecule": "OCC(O)C(O)C(O)CO", "note": "(stereo not given)", "Potency": "inactive"}
{"molecule": "COc1ccc2c(c1OC)C(=O)OC2[C@H]1c2c(cc3c(c2OC)OCO3)CCN1C", "note": "(stereo not given in full)", "Potency": "inactive"}
{"tested_on": "GB4", "experiment": "qHTS profiling for inhibitors of Plasmodium falciparum proliferation (AID 504749); also: nearly all actives have a fitted effect of over 60% in size; also: potency is read from the fitted curve at half-maximal effect", "settings": "P. falciparum in erythrocytes, SYBR Green DNA, 72 h; series mostly up to 28.7 µM", "summary_of_the_method": "as §1"}
{"molecule": "COc1cccc2c1C(=O)c1c(O)c3c(c(O)c1C2=O)C[C@@](O)(C(=O)CO)C[C@@H]3O[C@H]1C[C@H](N)[C@H](OC2CCCCO2)[C@H](C)O1", "note": "(stereo not given in full)", "Potency": "4.78 µM (active)"}
{"molecule": "CCC(C(=O)O)C1CCC(C)C(C(C)C(O)C(C)C(=O)C(CC)C2OC3(C=CC(O)[C@@]4(CC[C@](C)(C5CC[C@@](O)(CC)C(C)O5)O4)O3)C(C)CC2C)O1", "note": "(stereo not given in full)", "Potency": "0.536 µM (active)"}
{"molecule": "Nc1nc2c(c(=O)[nH]1)N(C=O)[C@H](CNc1ccc(C(=O)N[C@@H](CCC(=O)O)C(=O)O)cc1)CN2", "Potency": "inactive"}
{"molecule": "COc1ccc([C@@H]2CNC(=O)C2)cc1OC1CCCC1", "Potency": "inactive"}
{"molecule": "OCC(O)C(O)C(O)CO", "note": "(stereo not given)", "Potency": "inactive"}
{"molecule": "COc1ccc2c(c1OC)C(=O)OC2[C@H]1c2c(cc3c(c2OC)OCO3)CCN1C", "note": "(stereo not given in full)", "Potency": "inactive"}
{"tested_on": "HB3", "experiment": "qHTS profiling for inhibitors of Plasmodium falciparum proliferation (AID 504749); also: nearly all actives have a fitted effect of over 60% in size; also: potency is read from the fitted curve at half-maximal effect", "settings": "P. falciparum in erythrocytes, SYBR Green DNA, 72 h; series mostly up to 28.7 µM", "summary_of_the_method": "as §1"}
{"molecule": "COc1cccc2c1C(=O)c1c(O)c3c(c(O)c1C2=O)C[C@@](O)(C(=O)CO)C[C@@H]3O[C@H]1C[C@H](N)[C@H](OC2CCCCO2)[C@H](C)O1", "note": "(stereo not given in full)", "Potency": "5.01 µM (active)"}
{"molecule": "CCCCCCCCCCCC(CC1OC(=O)C1CCCCCC)OC(=O)C(CC(C)C)NC=O", "note": "(stereo not given)", "Potency": "1.26 µM (active)"}
{"molecule": "CCC(C(=O)O)C1CCC(C)C(C(C)C(O)C(C)C(=O)C(CC)C2OC3(C=CC(O)[C@@]4(CC[C@](C)(C5CC[C@@](O)(CC)C(C)O5)O4)O3)C(C)CC2C)O1", "note": "(stereo not given in full)", "Potency": "0.891 µM (active)"}
{"molecule": "Nc1nc2c(c(=O)[nH]1)N(C=O)[C@H](CNc1ccc(C(=O)N[C@@H](CCC(=O)O)C(=O)O)cc1)CN2", "Potency": "inactive"}
{"molecule": "COc1ccc([C@@H]2CNC(=O)C2)cc1OC1CCCC1", "Potency": "inactive"}
{"molecule": "OCC(O)C(O)C(O)CO", "note": "(stereo not given)", "Potency": "inactive"}
{"molecule": "COc1ccc2c(c1OC)C(=O)OC2[C@H]1c2c(cc3c(c2OC)OCO3)CCN1C", "note": "(stereo not given in full)", "Potency": "inactive"}
{"tested_on": "ICS", "experiment": "qHTS profiling for inhibitors of Plasmodium falciparum proliferation (AID 504749); also: nearly all actives have a fitted effect of over 60% in size; also: potency is read from the fitted curve at half-maximal effect", "settings": "P. falciparum in erythrocytes, SYBR Green DNA, 72 h; series mostly up to 28.7 µM", "summary_of_the_method": "as §1"}
{"molecule": "COc1cccc2c1C(=O)c1c(O)c3c(c(O)c1C2=O)C[C@@](O)(C(=O)CO)C[C@@H]3O[C@H]1C[C@H](N)[C@H](OC2CCCCO2)[C@H](C)O1", "note": "(stereo not given in full)", "Potency": "0.708 µM (active)"}
{"molecule": "CCCCCCCCCCCC(CC1OC(=O)C1CCCCCC)OC(=O)C(CC(C)C)NC=O", "note": "(stereo not given)", "Potency": "1.12 µM (active)"}
{"molecule": "CCC(C(=O)O)C1CCC(C)C(C(C)C(O)C(C)C(=O)C(CC)C2OC3(C=CC(O)[C@@]4(CC[C@](C)(C5CC[C@@](O)(CC)C(C)O5)O4)O3)C(C)CC2C)O1", "note": "(stereo not given in full)", "Potency": "1 µM (active)"}
{"molecule": "Nc1nc2c(c(=O)[nH]1)N(C=O)[C@H](CNc1ccc(C(=O)N[C@@H](CCC(=O)O)C(=O)O)cc1)CN2", "Potency": "inactive"}
{"molecule": "COc1ccc([C@@H]2CNC(=O)C2)cc1OC1CCCC1", "Potency": "inactive"}
{"molecule": "OCC(O)C(O)C(O)CO", "note": "(stereo not given)", "Potency": "inactive"}
{"molecule": "COc1ccc2c(c1OC)C(=O)OC2[C@H]1c2c(cc3c(c2OC)OCO3)CCN1C", "note": "(stereo not given in full)", "Potency": "inactive"}
{"tested_on": "JCK", "experiment": "qHTS profiling for inhibitors of Plasmodium falciparum proliferation (AID 504749); also: nearly all actives have a fitted effect of over 60% in size; also: potency is read from the fitted curve at half-maximal effect", "settings": "P. falciparum in erythrocytes, SYBR Green DNA, 72 h; series mostly up to 28.7 µM", "summary_of_the_method": "as §1"}
{"molecule": "COc1cccc2c1C(=O)c1c(O)c3c(c(O)c1C2=O)C[C@@](O)(C(=O)CO)C[C@@H]3O[C@H]1C[C@H](N)[C@H](OC2CCCCO2)[C@H](C)O1", "note": "(stereo not given in full)", "Potency": "12.6 µM (active)"}
{"molecule": "CCCCCCCCCCCC(CC1OC(=O)C1CCCCCC)OC(=O)C(CC(C)C)NC=O", "note": "(stereo not given)", "Potency": "1 µM (active)"}
{"molecule": "CCC(C(=O)O)C1CCC(C)C(C(C)C(O)C(C)C(=O)C(CC)C2OC3(C=CC(O)[C@@]4(CC[C@](C)(C5CC[C@@](O)(CC)C(C)O5)O4)O3)C(C)CC2C)O1", "note": "(stereo not given in full)", "Potency": "4.47 µM (active)"}
{"molecule": "Nc1nc2c(c(=O)[nH]1)N(C=O)[C@H](CNc1ccc(C(=O)N[C@@H](CCC(=O)O)C(=O)O)cc1)CN2", "Potency": "inactive"}
{"molecule": "COc1ccc([C@@H]2CNC(=O)C2)cc1OC1CCCC1", "Potency": "inactive"}
{"molecule": "OCC(O)C(O)C(O)CO", "note": "(stereo not given)", "Potency": "inactive"}
{"molecule": "COc1ccc2c(c1OC)C(=O)OC2[C@H]1c2c(cc3c(c2OC)OCO3)CCN1C", "note": "(stereo not given in full)", "Potency": "inactive"}
{"tested_on": "N140", "experiment": "qHTS profiling for inhibitors of Plasmodium falciparum proliferation (AID 504749); also: nearly all actives have a fitted effect of over 60% in size; also: potency is read from the fitted curve at half-maximal effect", "settings": "P. falciparum in erythrocytes, SYBR Green DNA, 72 h; series mostly up to 28.7 µM", "summary_of_the_method": "as §1"}
{"molecule": "COc1cccc2c1C(=O)c1c(O)c3c(c(O)c1C2=O)C[C@@](O)(C(=O)CO)C[C@@H]3O[C@H]1C[C@H](N)[C@H](OC2CCCCO2)[C@H](C)O1", "note": "(stereo not given in full)", "Potency": "1.58 µM (active)"}
{"molecule": "CCCCCCCCCCCC(CC1OC(=O)C1CCCCCC)OC(=O)C(CC(C)C)NC=O", "note": "(stereo not given)", "Potency": "0.631 µM (active)"}
{"molecule": "CCC(C(=O)O)C1CCC(C)C(C(C)C(O)C(C)C(=O)C(CC)C2OC3(C=CC(O)[C@@]4(CC[C@](C)(C5CC[C@@](O)(CC)C(C)O5)O4)O3)C(C)CC2C)O1", "note": "(stereo not given in full)", "Potency": "0.891 µM (active)"}
{"molecule": "Nc1nc2c(c(=O)[nH]1)N(C=O)[C@H](CNc1ccc(C(=O)N[C@@H](CCC(=O)O)C(=O)O)cc1)CN2", "Potency": "inactive"}
{"molecule": "COc1ccc([C@@H]2CNC(=O)C2)cc1OC1CCCC1", "Potency": "inactive"}
{"molecule": "OCC(O)C(O)C(O)CO", "note": "(stereo not given)", "Potency": "inactive"}
{"molecule": "COc1ccc2c(c1OC)C(=O)OC2[C@H]1c2c(cc3c(c2OC)OCO3)CCN1C", "note": "(stereo not given in full)", "Potency": "inactive"}
